Assay outcomes as filed in PubChem BioAssay.
Pf growth 96h – Primary qHTS for delayed death inhibitors of the malarial parasite plastid, 96 hour incubation; AID 504834, 2011; P. falciparum luciferase reporter growth, 96 h; 320,000 tested, 6.9% active; Potency, µM (series often up to 28.7 µM), for the others: at the top dose activity change, negative = inhibition, actives largely listed as inhibitors; further: on the % scale 0 is the no-effect control and ±100 the full control effect
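Two parasite generations (96 h, 37 C, 5% CO2) of compound exposure in infected erythrocytes (0.05% parasitemia, 2% hematocrit). Luciferase-reporter P. falciparum; decreased luminescence indicates inhibited growth, aimed at apicoplast-acting delayed death.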
Pf growth 48h – Primary qHTS for delayed death inhibitors of the malarial parasite plastid, 48 hour incubation. P. falciparum luciferase growth in erythrocytes, 48 h. Potency, µM (top dose mostly 28.7 µM), for inactives: at the highest dose activity change, negative = inhibition, usual class: inhibitors. 310,000 tested, 5.9% active. AID 504832, 2011; further: on the % scale 0 is the no-effect control and ±100 the full control effect
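Compounds are pin-transferred into medium, infected erythrocytes (2% hematocrit, 0.1% parasitemia final) are added, and plates sit one parasite generation at 37 C in 5% CO2. Detection reagent is then added and luminescence measured.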
SARS PLP yeast – qHTS of Yeast-based Assay for SARS-CoV PLP; Potency, µM (doses to about 32.9 µM), without a hit: at the top dose activity, positive = growth rescue, actives largely listed as activators; S. cerevisiae expressing SARS-CoV PLpro, growth rescue; 330,000 tested, 0.19% active; calls by dose curve; further: 0% is about no effect; nearly all actives have a fitted effect of over 55% in size
Sm TGR inh – qHTS Assay for the Inhibitors of Schistosoma Mansoni Peroxiredoxins; Schistosoma mansoni thioredoxin glutathione reductase (TGR), Q962Y6; purified TGR, DTNB reduction, TNB absorbance 405 nm; Potency, µM (doses to about 114 µM), for inactives: at the highest dose activity change, negative = inhibition, most hits filed as inhibitors; 360,000 tested, 3% active; AID 485364, 2010; further: on the % scale 0 is the no-effect control and ±100 the full control effect; nearly all actives have a fitted effect of over 60% in size
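Kinetic colorimetric format: TGR-catalysed, NADPH-driven DTNB reduction monitored via TNB absorbance. Enzyme dispensed at 20 nM; compound exposure 15 min at room temperature before reaction start.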
The depositor's hits bear a star; ? = inconclusive; · = not tested or not shown. Hits are enriched below; roughly 12% of the tested compounds scored in any of these assays. Unless noted, the call rests on the fitted dose curve; in most records, active means well fitted curve in the direction sought with a large enough effect; inconclusive means small, poorly fitted or top-dose-only effect, or another doubt; inactive means no such curve, though single readings can be large; an effect the other way counts as inactive or inconclusive. Potency means the concentration at half of the fitted maximal effect.

SMILES	Pf growth 96h	Pf growth 48h	SARS PLP yeast	Sm TGR inh
COc1cc2c(cc1OC)C(C(=O)Nc1ccccn1)C(c1cccnc1)N(C)C2=O (stereo not drawn)	1.7µM*	-17%	3%	13%
c1ccc(CN(Cc2ccco2)C(c2ccncc2)c2nnnn2C2CCCC2)cc1 (stereo not drawn)	10µM*	?	-5%	22µM*
O=[N+]([O-])c1cc(Cl)c(O)c(-[n+]2c(-c3ccccc3)cc(-c3ccccc3)cc2-c2ccccc2)c1	?	?	-4%	-11%
CC(=O)c1ccc([N+](=O)[O-])cc1	45%	20%	-5%	-30%
CCc1ccccc1S(=O)(=O)Cc1ccc(C(=O)NCCc2ccc(Cl)cc2)o1	·	·	·	-7%
COc1ccccc1N1CCN(C2CCN(S(=O)(=O)c3ccc(C)cc3)CC2)CC1	4.1µM*	?	0%	-2%
CC1CN(O)C2CCc3c(no[n+]3[O-])C12O (stereo not drawn)	34%	14%	·	-31%
Cc1ccc(S(=O)(=O)N2CCOCC2)cc1NC(=O)CSc1ccc(Cl)cc1	-1%	?	·	-2%
COCCN(C(=S)Nc1ccc(OC)cc1)C1CCN(C(C)C)CC1	12µM*	-4%	11%	-1%
Cc1cccc(C2=NCC(=O)N(CC(=O)NCc3ccco3)c3sc4c(c32)CCCC4)c1	-18%	?	-18%	18µM*
COc1ccc(Cl)c2sc(N(CCN(C)C)C(=O)c3ccc4c(c3)OCCO4)nc12	?	-22%	-3%	5%
CC1CCCCC12NC(=O)N(CC(=O)N1CCN(S(=O)(=O)/C=C/c3ccccc3)CC1)C2=O (stereo not drawn)	?	10µM*	2%	-7%
COc1ccc(C(=O)n2nnc3ccccc32)cc1OC	7%	5%	-9%	6.3µM*
O=C(COc1ccc(Br)cc1)N1CCN(c2ccccc2)CC1	4.7µM*	·	-6%	5%
Cc1ccc(NCc2n[nH]c(=S)n2-c2cccc(Cl)c2)cc1	?	-21%	-2%	6%
CCN(CC)CC(=O)Nc1sc(C)cc1C(=O)c1ccccc1	-12%	3.3µM*	8%	-12%
COC(=O)[C@@H](NC(=O)N(C1CCCCC1)C1CCCCC1)C(C)C	1.7µM*	-22%	1%	-3%
C=CC[C@H](CC(=O)N(CCO)Cc1ccccc1)C(=O)N[C@H](C)COC(=O)[C@@H](CC=C)CC(=O)OC(C)(C)C	·	·	-6%	·
Cc1cc(=O)oc2c(C)c(OCC(=O)N3CCN(c4ccccc4)CC3)ccc12	-5%	-8%	19%	-8%
CCOP(=O)(Cc1cc(C(C)=O)c(C)o1)OCC	1%	-6%	1%	40µM*
COc1ccc(NC(=O)C(=O)NCCN2CCN(C(=O)c3ccco3)CC2)cc1	0.93µM*	10%	-2%	-11%
Cc1occc1C(=O)NNC(=O)c1ccccc1[N+](=O)[O-]	21%	15%	-1%	-18%
Cc1cccc(/C=C/C(=O)c2ccc([N+](=O)[O-])o2)c1	-1%	?	-19%	1.6µM*
Cc1nn(-c2ccccc2)c(N2CCCCC2)c1/C=N/NC(=O)c1ccncc1	?	?	1%	-3%
Cc1cc(=O)oc2cc(OCC(=O)N3CCN(C(C)c4ccccc4)CC3)c(Cl)cc12 (stereo not drawn)	?	?	8%	-1%
SMILES	Pf growth 96h	Pf growth 48h	SARS PLP yeast	Sm TGR inh
O=C(NC1CCCC1)c1cc(=O)[nH]c2ccccc12	?	2%	·	-16%
Cc1cc(C)c(CN2CCC(CO)(CCOc3ccccc3)CC2)cc1C	0%	6.6µM*	1%	-7%
CC(C)(C)N1C(=O)c2ccc(C(=O)Nc3ccc(C(=O)O)cc3)cc2C1=O	9.3µM*	-2%	0%	-2%
COc1ccc(NC(=O)[C@H](COCc2ccccc2)NC(=O)OC(C)(C)C)cc1	?	?	-3%	12%
CCOc1ncccc1C(=O)OCC(=O)NC1CCCCC1	·	·	-5%	·
CCC(C(=O)c1ccccc1)N(C(=O)c1ccccc1Cl)N1C(=O)C2C3C=CC(C3)C2C1=O (stereo not drawn)	10µM*	?	-2%	-14%
COc1ccc(-c2nnc(SCC(=O)N(Cc3ccccc3)C(C)(C)C)o2)cc1OC	·	12µM*	1%	-2%
COc1ccccc1NC(=O)Nc1nc(CC(=O)Nc2cccc(F)c2)cs1	2.1µM*	4.1µM*	0%	-3%
O=C(Nc1nc(-c2ccccn2)cs1)c1cc(S(=O)(=O)N2CCOCC2)ccc1F	10µM*	10µM*	7%	-7%
CC(C(=O)NC1CCCC1)N1C(=O)c2cccc3cccc1c23 (stereo not drawn)	2.3µM*	?	-3%	?
CN1CCN(C(=O)Nc2ccccc2CC[N+](=O)[O-])CC1	-1%	-10%	-7%	32µM*
O=C(O)c1cc(S(=O)(=O)N2CCN(C(c3ccccc3)c3ccccc3)CC2)ccc1Cl	9.3µM*	12µM*	-1%	2%
CCOc1ccc(N(CC(=O)O)S(=O)(=O)c2cccnc2)cc1	15µM*	·	3%	-9%
CN1C(=O)N(CC(=O)N2CCN(S(=O)(=O)c3ccc(Cl)s3)CC2)C(=O)C12CCCCC2	?	?	4%	45µM*
CCC1Oc2ccccc2N(CC(=O)NCCc2ccc(OC)c(OC)c2)C1=O (stereo not drawn)	3.3µM*	?	0%	3%
O=C1CC(N2CCC(C(=O)N3CCCCC3)CC2)C(=O)N1 (stereo not drawn)	15%	11%	0%	32µM*
COc1cccc(NC(=O)Cn2c(-c3nonc3N)nc3ccccc32)c1	·	·	·	-5%
CCOC(=O)N1CCN(Cc2c(NC(=O)c3ccco3)sc(C)c2C)CC1	?	8%	-1%	3%
COCCNc1nc(N2CCCCC2)c2cnn(C)c2n1	4%	9%	-9%	-23%
Cc1ccc(S(=O)(=O)NCC(=O)NCC2CCCCC2)cc1C	18%	-1%	8%	3%
CCN1/C(=C\c2ccc3cc(C)ccc3[n+]2CC)Sc2cc(C)c(C)cc21	31%	5.2µM*	-25%	-27%
Cc1cccc(N2C(=O)CS(=O)(=O)C23C(=O)N(Cc2c(F)cccc2Cl)c2ccccc23)c1 (stereo not drawn)	·	·	·	0%
CN1CCN(S(=O)(=O)c2ccc(-c3ccc(S(=O)(=O)N4CCN(C)CC4)cc3)cc2)CC1	-11%	12%	3%	0%
Cc1ccc(NC(=O)C(C)OC(=O)CCN=C2NS(=O)(=O)c3ccccc32)cc1 (stereo not drawn)	16%	41%	-1%	5%
Cc1sc(NC(=O)c2ccco2)c(CN2CCN(c3ccccn3)CC2)c1C	8%	9.3µM*	-14%	-17%
